This is an account of results in PubChem BioAssay (NCI).

Molecules are shown by their SMILES. The panel holds about 83,000 compounds, 20% with a hit somewhere; the sample as a whole holds those more often.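 Step 1: grow cells in 96-well plates. Step 2: add test compound at a single concentration. Step 3: incubate 48 h. Step 4: record percent growth.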 Unmarked numbers belong to inactive results. Activity calls are given as the source filed them. The calls were made as follows: active = growth percent below 10; inactive = the rest.

Among the test systems are DU-145 prostate; MALME-3M melanoma; MDA-MB-231 breast; RXF 393 renal; SF-268 CNS; SF-295 CNS; SF-539 CNS; UACC-257 melanoma; K-562 leukemia; M14 melanoma.
What all share (assay): NCI-60 one-dose screen, 48 h (100 = growth as untreated, 0 = no growth, -100 = all killed)
What all share (conditions): 10 µM unless noted

Regarding `COc1cccc2c1C(=O)c1c(O)c3c(c(O)c1C2=O)C[C@](O)(C(=O)CO)C[C@H]3O[C@@H]1C[C@@H](NC(=O)CCCCCN(C)C2(c3ccc(F)cc3)CC3CCC2C3)[C@H](O)[C@@H](C)O1` (stereo partly drawn), the growth in the assay with DU-145 prostate was -42.2% (active); in the assay with MALME-3M melanoma it was -70.9% (active); with MDA-MB-231 breast, -77.1% (active); in the assay with RXF 393 renal, 31.6%; in the assay with SF-268 CNS, 36.1%; with SF-295 CNS, -87.9% (active). Moreover, the growth was -82.9% (active) with SF-539 CNS and 96.4% in the assay on UACC-257 melanoma.
Take `CCOc1nc(-c2ccccc2)cc2c(O)c(C(=O)N/N=C/c3ccc(O)cc3O)[nH]c(=O)c12`: the growth in the assay with DU-145 prostate was 23.4%; in the assay with K-562 leukemia, 31.5%; in the assay on MDA-MB-231 breast, 43.2%; with RXF 393 renal it was -35.2% (active); in the assay with SF-268 CNS, 16.3%; in the assay on SF-295 CNS, 19.3%. The growth in the assay with SF-539 CNS is 16%; in the assay on UACC-257 melanoma, -29.1% (active); with M14 melanoma, 21.5%.
Regarding `Cc1cc(N2CCN(c3ccnc4cc(Cl)ccc34)CC2)nc(NC2CCCCC2)n1`, the growth in the assay on DU-145 prostate is 51.5%; with K-562 leukemia, 5.36% (active); in the assay with MDA-MB-231 breast, -3.08% (active); in the assay with RXF 393 renal it was 48.8%; in the assay on SF-268 CNS it was 47.4%; with SF-295 CNS it was 18.9%. Besides, the growth in the assay on SF-539 CNS was 43%; with UACC-257 melanoma it was -0.92% (active); in the assay on M14 melanoma it was -45.1% (active).
`COc1ccc2cc(-c3nn(-c4ccc(C(=O)O)cc4)cc3CO)ccc2c1`: the growth in the assay with DU-145 prostate was 103%; in the assay on MALME-3M melanoma it was 106%; in the assay with MDA-MB-231 breast it was 111%; in the assay with RXF 393 renal it was 122%; in the assay on SF-268 CNS, 86.3%; with SF-295 CNS, 99.1%. Also, the growth in the assay on SF-539 CNS is 93.1%; in the assay on UACC-257 melanoma, 103%.
With `COc1cc(Nc2cc(C)nc(N3CCN(c4ccnc5cc(Cl)ccc45)CC3)n2)cc(OC)c1`, the growth with DU-145 prostate is 2.17% (active); with K-562 leukemia it was 8.3% (active); with MDA-MB-231 breast it was -35.1% (active); with RXF 393 renal it was 4.88% (active); in the assay with SF-268 CNS, 15.1%; with SF-295 CNS it was 0.307% (active). The growth is -16.9% (active) in the assay on SF-539 CNS, 49.2% with UACC-257 melanoma and 4.43% (active) in the assay with M14 melanoma.
As for `COc1cc2c(cc1O)CC[C@@H]1[C@@H]2CC[C@]2(C)[C@@H](NCCN(C)C)CC[C@@H]12`, the growth in the assay with DU-145 prostate is -94.3% (active); in the assay with MALME-3M melanoma, -72.5% (active); with MDA-MB-231 breast it was -82.6% (active); with RXF 393 renal it was -95.7% (active); in the assay on SF-268 CNS, -78.8% (active); in the assay on SF-295 CNS it was -88.5% (active). The growth in the assay on SF-539 CNS was -86.5% (active); in the assay with UACC-257 melanoma it was -84.9% (active); in the assay on M14 melanoma it was -63.7% (active).
Regarding `CC(C)c1c(C(=O)c2ccccc2)c(-c2ccccc2)c(-c2ccc(F)cc2)n1CC[C@@H](O)C[C@@H](O)CC(=O)O`, the growth is 105% with DU-145 prostate; 71.3% with K-562 leukemia; 85.2% with MALME-3M melanoma; 36.6% with RXF 393 renal; 34.7% in the assay with SF-268 CNS; 30.7% in the assay on SF-295 CNS. For the same compound, the figures for the growth with SF-539 CNS, in the assay with UACC-257 melanoma and in the assay with M14 melanoma were 80%, 83.8% and 63.8%, respectively.
Consider `O=C(CN1CCCCC1)Nc1ccc2oc(=O)ccc2c1`, for which the growth is 113% in the assay on DU-145 prostate; 106% in the assay with MALME-3M melanoma; 105% in the assay with MDA-MB-231 breast; 113% in the assay on RXF 393 renal; 97.5% with SF-268 CNS; 106% in the assay on SF-295 CNS. The growth is 129% in the assay on SF-539 CNS, 96.3% in the assay with UACC-257 melanoma and 106% in the assay on M14 melanoma.
For `Cc1cc(N2CCN(c3ccnc4cc(Cl)ccc34)CC2)nc(N2CCOCC2)n1`, the growth with DU-145 prostate was 88.1%; in the assay on K-562 leukemia, 55.9%; in the assay with MDA-MB-231 breast, 64.1%; with RXF 393 renal, 80.6%; with SF-268 CNS it was 87.4%; with SF-295 CNS it was 81.1%. Besides, the results for the growth in the assay with SF-539 CNS, with UACC-257 melanoma and in the assay on M14 melanoma were 96.6%, 88.6% and 87.2%, respectively.
Turning to `Cc1cc(N[C@@H]2CCC[C@H](Nc3ccnc4cc(Cl)ccc34)C2)nc(N2CCCCCC2)n1`, the growth is -6.21% (active) with DU-145 prostate; -86.4% (active) in the assay on MALME-3M melanoma; -85.8% (active) in the assay with MDA-MB-231 breast; -80.6% (active) in the assay with RXF 393 renal; -66.2% (active) in the assay with SF-268 CNS; -76.1% (active) with SF-295 CNS. The growth in the assay with SF-539 CNS is -93% (active); with UACC-257 melanoma it was -76.5% (active); with M14 melanoma it was -89.2% (active).
For `CN1CCN(c2nc(NCCCCNc3ccnc4cc(Cl)ccc34)c3ccccc3n2)CC1`, the growth with DU-145 prostate is 75.7%; with MALME-3M melanoma it was -53.5% (active); in the assay on MDA-MB-231 breast it was -5.35% (active); in the assay on RXF 393 renal, 9.29% (active); with SF-268 CNS, 64.9%; in the assay with SF-295 CNS it was 80%. Also, the growth with SF-539 CNS is -73.7% (active); in the assay on UACC-257 melanoma it was -32.4% (active); in the assay on M14 melanoma, -75.9% (active).
Consider `Cc1cc(N2CCN(C)CC2)nc(NC2CCCC(Nc3ccnc4cc(Cl)ccc34)C2)n1` (stereo not drawn), for which the growth is 16.9% in the assay on DU-145 prostate; -82.9% (active) in the assay on MALME-3M melanoma; -76.4% (active) in the assay with MDA-MB-231 breast; -62.2% (active) with RXF 393 renal; -2.4% (active) in the assay on SF-268 CNS; -71.8% (active) in the assay with SF-295 CNS. Further, the values for the growth in the assay on SF-539 CNS, in the assay with UACC-257 melanoma and with M14 melanoma were -84.3% (active), -73.6% (active) and -86.4% (active), respectively.
Regarding `CCNc1ncnc2c1cnn2C1CCCO1` (stereo not drawn), the growth with DU-145 prostate is 120%; in the assay with MALME-3M melanoma, 110%; with MDA-MB-231 breast, 110%; with RXF 393 renal it was 105%; with SF-268 CNS it was 96.9%; in the assay with SF-295 CNS it was 101%. For the same compound, the growth in the assay with SF-539 CNS was 105%; with UACC-257 melanoma it was 99.6%; with M14 melanoma, 104%.
For the compound `NC(=NCCCOc1ccc(Cl)cc1)Nc1ccc(C(F)(F)F)cc1`, the growth was 20.4% with DU-145 prostate; -49.3% (active) in the assay on MALME-3M melanoma; 10.1% with MDA-MB-231 breast; 71.4% with RXF 393 renal; 46% with SF-268 CNS; 43.9% with SF-295 CNS. The growth in the assay on SF-539 CNS is 48.7%; in the assay on UACC-257 melanoma it was 11.7%; with M14 melanoma, -47.8% (active).
Take `CSc1ccc(SC2c3ccc(C)cc3Oc3nc(N)c(C#N)c(N)c32)cc1` (stereo not drawn): the growth was -88.7% (active) with DU-145 prostate; -94% (active) with MALME-3M melanoma; -90.5% (active) in the assay on MDA-MB-231 breast; -70.2% (active) in the assay with RXF 393 renal; -26.1% (active) in the assay on SF-268 CNS; 15.3% in the assay with SF-295 CNS. In addition, the growth in the assay with SF-539 CNS was -86.7% (active); in the assay with UACC-257 melanoma, -76.3% (active); in the assay on M14 melanoma it was -81.6% (active).
